For seven molecules, Potency results are on record in PubChem BioAssay (Tox21).

The structures appear in SMILES notation. Results filed as inconclusive are left out. The source made the active and inactive calls. Unless noted, the call rests on the fitted dose curve.

Experiment [1] is described as follows: Nuclear factor erythroid 2-related factor 2/antioxidant responsive element (Nrf2/ARE) small molecule agonists: qHTS cell viability counter screen in human keratinocytes (AID 1919968; active means well fitted curve in the direction sought with a large enough effect in the repeat runs; an effect the other way counts as inactive or inconclusive; further: nearly all actives have a fitted effect of over 55% in size). In short, it runs like this:
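KeratinoSens HaCaT cells, 1,500/well, preincubated 5 h, then exposed to compounds in DMSO for 23 h at 37 C/5% CO2. Viability read as CellTiter-Fluor fluorescence after 1 h, in the same wells as the ARE-luciferase read.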

Experiment [2] in a line: Nuclear factor erythroid 2-related factor 2/antioxidant responsive element (Nrf2/ARE) small molecule agonists: luciferase reporter gene qHTS assay in human keratinocytes (AID 1919969). Further: nearly all actives have a fitted effect of over 35% in size.
In experiment [3] the target is KiSS-1 receptor (Homo sapiens) (UniProt Q969F8). In words: Human kisspeptin (KISS1R) small molecule agonists, calcium flux assay in KISS1R-HEK293 cells (AID 1920064; active means well fitted curve in the direction sought with a large enough effect in the repeat runs; an effect the other way counts as inactive or inconclusive). In short, it runs like this:
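HEK293 cells stably expressing human KISS1R were loaded with calcium dye for 1 h at 37 C, then given compound; fluorescence (Ex/Em 480/540) was read kinetically for 3 min. Fifteen concentrations, triplicate.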

The nature of experiment [4]: G protein-coupled receptor (GPCR) small molecule agonists, calcium flux assay: HEK293 wild type cell line counter screen (AID 1920065). In a few lines: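 Wild-type HEK293 cells plated 18 h, loaded with calcium dye 1 h at 37 C, then compounds added in agonist mode (ATP as positive control). Kinetic fluorescence Ex/Em 480/540 recorded 3 min at 1 sec intervals; 15 concentrations, triplicate.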

A short description of experiment [5]: p53 small molecule agonists, cell-based qHTS assay with human liver microsomes: qHTS cell viability counter screen (AID 1963579). Further: nearly all actives have a fitted effect of over 45% in size. In a few lines:
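p53RE-bla cells (4,000/well) were pre-incubated 5 h at 37 C, then given compounds in DMSO plus human liver microsomes (0.5 mg/mL final) and NADPH (0.5 mg/mL final) for 16 h at 37 C. Viability was read by CellTiter-Glo luminescence.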

Experiment [6] can be described thus: p53 small molecule agonists, cell-based qHTS assay: qHTS cell viability counter screen (AID 1963581). Further: nearly all actives have a fitted effect of over 45% in size. In short, it runs like this:
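p53RE-bla HCT-116 cells, compounds added 5 h after plating and incubated 16 h at 37 C. Cytotoxicity measured in the same wells as intracellular ATP by CellTiter-Glo luminescence after 30 min at room temperature.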

Experiment [7] can be described thus: p53 small molecule agonists, cell-based qHTS assay (AID 1963582; active means well fitted activation curve with a large enough effect in the signal ratio in the repeat runs, not every such curve was filed as active; the % refers to the signal ratio). In short, it runs like this:
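p53RE-bla reporter cells, compounds added in DMSO after 5 h plating, incubated 16 h at 37 C. Beta-lactamase read via 2 h room-temperature LiveBLAzer B/G FRET substrate, fluorescence intensity.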

For experiment [8], the target named is 5-hydroxytryptamine receptor 2A (Homo sapiens) (UniProt P28223). In words: 5-hydroxytryptamine receptor 2A (HTR2A) small molecule antagonists, cell-based qHTS assay (AID 1963586). Further: nearly all actives have a fitted effect of over 45% in size. Further: potency means the concentration at half of the fitted maximal effect. In a few lines: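 Antagonist-mode intracellular calcium assay: DOI (4 nM) added after 5 min compound pre-incubation at room temperature to dye-loaded HTR2A-CHO cells. Fluorescence followed for 3 min, sampled every second.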
Sequence of 5-hydroxytryptamine receptor 2A (Homo sapiens) (P28223 whole entry, looked up): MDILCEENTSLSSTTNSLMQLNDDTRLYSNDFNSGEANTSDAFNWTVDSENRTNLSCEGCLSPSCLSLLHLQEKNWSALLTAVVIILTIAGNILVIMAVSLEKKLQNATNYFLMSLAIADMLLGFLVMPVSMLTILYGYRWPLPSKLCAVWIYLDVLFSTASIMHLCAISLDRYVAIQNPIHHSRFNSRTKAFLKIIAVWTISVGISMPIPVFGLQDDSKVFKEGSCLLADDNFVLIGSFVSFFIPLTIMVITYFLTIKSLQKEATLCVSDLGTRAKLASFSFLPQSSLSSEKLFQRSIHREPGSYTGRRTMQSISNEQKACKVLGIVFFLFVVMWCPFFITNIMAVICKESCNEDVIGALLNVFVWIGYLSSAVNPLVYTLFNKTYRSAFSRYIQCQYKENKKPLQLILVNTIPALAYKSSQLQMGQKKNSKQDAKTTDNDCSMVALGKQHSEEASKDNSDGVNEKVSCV

The target in experiment [9] is Muscarinic acetylcholine receptor M1 (Homo sapiens) (UniProt P11229). In words: Cholinergic receptor muscarinic 1 (CHRM1) small molecule antagonists, cell-based qHTS assay (AID 1963588). Further: nearly all actives have a fitted effect of over 40% in size. In short, it runs like this: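 CHRM1-CHO calcium-flux assay, antagonist mode. Cells were seeded 18 h, dye-loaded 1 h at 37 C and given compound for 5 min at RT, then acetylcholine was added at 50nM. FDSS fluorescence was read 3 min; 15 concentrations, three runs.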
Sequence of Muscarinic acetylcholine receptor M1 (Homo sapiens) (P11229 whole entry, looked up): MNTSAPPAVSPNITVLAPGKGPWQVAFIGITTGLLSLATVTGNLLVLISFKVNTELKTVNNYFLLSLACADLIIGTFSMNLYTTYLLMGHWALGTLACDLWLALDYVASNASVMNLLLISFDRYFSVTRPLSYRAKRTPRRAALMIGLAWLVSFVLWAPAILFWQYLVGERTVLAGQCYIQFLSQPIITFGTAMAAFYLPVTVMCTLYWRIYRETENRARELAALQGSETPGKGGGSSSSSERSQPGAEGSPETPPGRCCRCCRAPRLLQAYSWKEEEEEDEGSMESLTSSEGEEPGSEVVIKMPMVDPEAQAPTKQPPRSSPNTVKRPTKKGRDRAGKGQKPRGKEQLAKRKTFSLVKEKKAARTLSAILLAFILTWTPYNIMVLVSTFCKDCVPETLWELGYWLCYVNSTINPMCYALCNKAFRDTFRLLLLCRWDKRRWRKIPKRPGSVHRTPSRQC

The target is the same in experiment [10]. In words: Cholinergic receptor muscarinic 1 (CHRM1) small molecule agonists, cell-based qHTS assay (AID 1963589). Further: nearly all actives have a fitted effect of over 35% in size. In a few lines:
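CHO cells stably expressing human CHRM1 were loaded with calcium dye for 1 h at 37 C, then compound was added in agonist mode. Intracellular calcium fluorescence was followed kinetically at 1 s intervals. Fifteen concentrations were tested in three independent runs.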

Experiment [11] is described as follows: cAMP Responsive Elements (CRE) small molecule agonists, cell-based qHTS assay (AID 1963590). In a few lines: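 CRE-bla HEK 293T cells, 2,000/well in DMEM with 10% dialyzed FBS and 25 mM HEPES, pre-incubated 18 h at 37 C, then exposed to compound 3 h at 37 C. Beta-lactamase reporter read with LiveBLAzer B/G FRET substrate after 2 h at room temperature.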
Experiment [12] concerns the target Beta-2 adrenergic receptor (Homo sapiens) (UniProt P07550). In words: Adrenergic beta2 receptor (ADRB2) small molecule antagonists, cell-based qHTS assay (AID 1963592). Further: nearly all actives have a fitted effect of over 50% in size. Further: potency means the concentration at half of the fitted maximal effect. In a few lines:
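Cells (CHO, stable ADRB2 overexpression) incubated 18-20hr at 37C; compounds added from DMSO; agonist mix (1nM isoproterenol, 100uM IBMX, 25uM Ro-20-1724) added; 0.5hr RT; d2-cAMP and anti-cAMP-cryptate added; 1hr RT; 665/615 nm read.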

Experiment [13] has as its target D(2) dopamine receptor (Homo sapiens) (UniProt P14416). As to the kind of experiment: Dopamine D2 receptor (DRD2) small molecule agonists, cell-based qHTS assay (AID 1963594). Further: nearly all actives have a fitted effect of over 35% in size. In short, it runs like this:
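cAMP accumulation in DRD2-HEK293 cells measured by HTRF after 1 h detection; compounds added 10 min before NKH477 (200nM […]) forskolin-analogue stimulation, 30 min at room temperature, with Ro20-1724 present at 0.1 mM final.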

A short description of experiment [14]: p53 small molecule agonists, cell-based qHTS assay with rat liver microsomes: qHTS cell viability counter screen (AID 1963580). Further: nearly all actives have a fitted effect of over 45% in size. In short, it runs like this: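 Intracellular ATP, by CellTiter-Glo luminescence, defines viability. HCT-116 p53RE-bla cells, 4,000 per well, were compound-treated in the presence of rat liver microsomes and NADPH for 16 h at 37 C.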

Experiment [15] has as its target 5-hydroxytryptamine receptor 2A (Homo sapiens) (UniProt P28223). In words: 5-hydroxytryptamine receptor 2A (HTR2A) small molecule agonists, cell-based qHTS assay (AID 1963587). Further: nearly all actives have a fitted effect of over 30% in size. In short, it runs like this: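 Kinetic calcium-flux fluorescence (2 min, 1 sec intervals) after compound addition in agonist mode. HTR2A-CHO cells were cultured 18 h, then dye-loaded 1 h at 37 C.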

A short description of experiment [16]: cAMP Responsive Elements (CRE) small molecule antagonists, cell-based qHTS assay (AID 1963591; active means well fitted inhibition curve with a large enough effect in the signal ratio in the repeat runs, not every such curve was filed as active; the % refers to the signal ratio). In a few lines:
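CRE-bla HEK293T cells plated 18 h, then given compound plus NKH477 at 0.25 uM final for 3 h at 37C. Beta-lactamase reporter read with LiveBLAzer B/G FRET substrate after 2 h at room temperature.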

The target of experiment [17] is D(2) dopamine receptor (Homo sapiens) (UniProt P14416). In words: Dopamine D2 receptor (DRD2) small molecule antagonists, cell-based qHTS assay (AID 1963595; active means well fitted inhibition curve with a large enough effect in the signal ratio in the repeat runs, with a control signal flat; the % refers to the signal ratio; further: potency means the concentration at half of the fitted maximal effect). In short, it runs like this: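 Antagonist mode in DRD2-HEK293 cells: after compound addition with 0.1 mM Ro20-1724, cells received quinpirole (12 nM) and NKH477 (200 nM) for 30 min at room temperature; HTRF cAMP read after 1 h detection.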
Sequence of D(2) dopamine receptor (Homo sapiens) (P14416 whole entry, looked up): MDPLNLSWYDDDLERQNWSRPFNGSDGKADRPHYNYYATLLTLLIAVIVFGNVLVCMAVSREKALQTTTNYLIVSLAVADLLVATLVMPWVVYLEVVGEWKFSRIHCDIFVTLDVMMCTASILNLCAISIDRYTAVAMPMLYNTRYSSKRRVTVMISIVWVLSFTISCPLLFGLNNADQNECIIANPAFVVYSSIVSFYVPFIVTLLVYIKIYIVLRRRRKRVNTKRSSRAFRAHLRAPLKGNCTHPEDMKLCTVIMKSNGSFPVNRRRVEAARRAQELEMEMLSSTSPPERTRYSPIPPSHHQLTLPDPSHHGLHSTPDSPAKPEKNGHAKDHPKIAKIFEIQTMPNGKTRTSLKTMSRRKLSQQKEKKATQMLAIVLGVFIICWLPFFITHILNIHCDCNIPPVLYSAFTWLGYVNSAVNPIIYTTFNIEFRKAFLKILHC

Experiment [18] can be described thus: p53 small molecule agonists, cell-based qHTS assay with human liver microsomes (AID 1963577). In short, it runs like this:
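p53RE-bla reporter cells were pre-incubated 5 h at 37 C, then treated with compounds plus human liver microsomes (0.5 mg/mL final) and NADPH (0.5 mg/mL final) for 16 h at 37 C. Beta-lactamase activity was read by LiveBLAzer fluorescence after 2 h at room temperature.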

Experiment [19] can be described thus: p53 small molecule agonists, cell-based qHTS assay with rat liver microsomes (AID 1963578). In a few lines: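 p53RE-bla cells were exposed to compounds together with rat liver microsomes (0.5 mg/mL final) and NADPH (0.5 mg/mL final) for 16 h at 37 C, then read by LiveBLAzer beta-lactamase fluorescence after 2 h at room temperature.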
Experiment [20] deals with Beta-2 adrenergic receptor (Homo sapiens) (UniProt P07550). As to the kind of experiment: Adrenergic beta2 receptor (ADRB2) small molecule agonists, cell-based qHTS assay (AID 1963593).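 Further: CHO cells stably overexpressing human ADRB2.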 In a few lines: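 CHO cells stably over-expressing ADRB2 were plated overnight at 37C, then dosed with compounds plus a stimulation mix containing 100uM IBMX and 25uM Ro-20-1724 for 0.5hr at room temperature. cAMP was measured by HTRF competition, 1hr.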
Sequence of Beta-2 adrenergic receptor (Homo sapiens) (P07550 whole entry, looked up): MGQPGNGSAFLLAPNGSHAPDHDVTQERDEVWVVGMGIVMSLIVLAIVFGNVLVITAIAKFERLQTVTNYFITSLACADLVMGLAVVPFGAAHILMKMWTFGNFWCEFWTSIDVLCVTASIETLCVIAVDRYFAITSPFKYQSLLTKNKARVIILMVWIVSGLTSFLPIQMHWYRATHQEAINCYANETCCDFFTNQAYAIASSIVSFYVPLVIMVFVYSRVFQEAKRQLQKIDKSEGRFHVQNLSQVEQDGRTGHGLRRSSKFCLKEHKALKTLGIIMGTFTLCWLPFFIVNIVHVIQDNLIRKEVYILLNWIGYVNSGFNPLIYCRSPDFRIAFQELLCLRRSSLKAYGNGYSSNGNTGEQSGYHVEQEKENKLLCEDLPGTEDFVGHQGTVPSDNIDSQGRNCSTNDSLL

Sequence of KiSS-1 receptor (Homo sapiens) (Q969F8 whole entry, looked up): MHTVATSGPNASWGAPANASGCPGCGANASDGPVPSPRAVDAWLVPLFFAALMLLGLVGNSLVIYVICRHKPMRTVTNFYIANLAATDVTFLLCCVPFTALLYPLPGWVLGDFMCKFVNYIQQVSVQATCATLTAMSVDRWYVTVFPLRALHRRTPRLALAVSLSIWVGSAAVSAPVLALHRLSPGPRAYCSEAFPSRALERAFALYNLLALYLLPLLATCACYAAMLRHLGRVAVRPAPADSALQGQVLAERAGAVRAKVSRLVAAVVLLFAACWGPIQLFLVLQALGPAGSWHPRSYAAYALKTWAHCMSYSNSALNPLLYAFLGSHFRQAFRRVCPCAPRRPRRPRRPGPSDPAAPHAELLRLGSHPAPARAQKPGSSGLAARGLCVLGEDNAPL

Turning to `O=S(=O)(O)c1ccc(Nc2nc(Nc3ccc(/C=C/c4ccc(Nc5nc(Nc6ccc(S(=O)(=O)O)cc6)nc(N(CCO)CCO)n5)cc4S(=O)(=O)O)c(S(=O)(=O)O)c3)nc(N(CCO)CCO)n2)cc1`, the Potency result in [1], in experiment [2], in [3], in experiment [4], in experiment [5] and in experiment [6] was “inactive” in each case. Moreover, the Potency entry in [7], in experiment [8], in experiment [9], in experiment [10], in [11] and in experiment [12] was “inactive” each time. For the same molecule, the Potency entry in [13] is “inactive”.
`C[C@]12CCC(=O)C=C1CC[C@H]1[C@@H]3CC[C@](O)(C(=O)CO)[C@@]3(C)C[C@H](O)[C@@]12F`: the Potency entry in [1], in experiment [2], in experiment [3], in experiment [4], in [5] and in experiment [14] was “inactive” throughout. Also, the Potency entry in experiment [6], in experiment [8], in experiment [15], in experiment [9], in experiment [10] and in [11] was “inactive” throughout. The Potency entry in experiment [16], in experiment [12] and in [17] was “inactive” throughout.
Take `Cc1nc2ccc(CN(C)c3ccc(C(=O)N[C@@H](CCC(=O)O)C(=O)O)s3)cc2c(=O)[nH]1`: the Potency entry in experiment [1], in experiment [2], in experiment [3], in experiment [4], in experiment [5] and in experiment [14] was “inactive” each time. The Potency entry in experiment [6], in experiment [15], in [10], in experiment [11], in experiment [16] and in experiment [12] was “inactive” in each case. Also, the Potency result in experiment [13] and in experiment [17] was “inactive” in each case.
As for `C[C@@H](CN(C)C)CN1c2ccccc2Sc2ccccc21`, the Potency entry in experiment [1], in [2], in experiment [3], in [18], in [19] and in experiment [5] was “inactive” throughout. Moreover, the Potency entry in experiment [14], in [6], in [10], in experiment [11] and in [16] was “inactive” in each case. Further, the figures for the Potency in experiment [8], in experiment [12] and in experiment [17] were 4.1 nM (active), 29800 nM (active) and 1680 nM (active), respectively.
`S=C([S-])NCCNC(=S)[S-].[Mn+2]`: the Potency result in experiment [1], in [2], in experiment [3], in experiment [4], in experiment [5] and in experiment [14] was “inactive” in each case. Also, the Potency entry in experiment [6], in experiment [15], in experiment [9], in experiment [11], in [12] and in experiment [20] was “inactive” throughout. The Potency entry in experiment [13] is “inactive”.
`O=C1CCCN1C1CCCCC1`: the Potency result in experiment [1], in experiment [2], in experiment [4], in experiment [5], in [14] and in [6] was “inactive” in each case. Besides, the Potency result in [8], in [15], in experiment [9], in experiment [10], in [16] and in [12] was “inactive” each time. In addition, the Potency entry in [13] and in [17] was “inactive” in each case.
For the molecule `CCOC(=O)CC(O)(CC(=O)OCC)C(=O)OCC`, the Potency result in experiment [1], in experiment [3], in experiment [4], in experiment [18], in experiment [19] and in experiment [5] was “inactive” each time. Besides, the Potency result in experiment [14], in experiment [6], in experiment [7], in [8], in [15] and in experiment [9] was “inactive” each time. For the same molecule, the Potency result in experiment [10], in experiment [11], in [16], in experiment [12], in experiment [20] and in experiment [13] was “inactive” throughout. Also, the Potency result in experiment [17] is “inactive”.
